target: NUDT18; experiment: pooled miR-30 sensor sort-seq; sequence = guide strand; conditions: shRNA
Also: reference of the scale not given here.

Question: With TAGTTCAACCAGGTGCAGGATG as the sequence, how does the sensor-assay potency score (higher = more potent) read?
Answer: -0.826

Question: How did the sensor-assay potency score (higher = more potent) turn out when TGTCTCGGGCTCACAGTGCAGC was run?
Answer: -1.13

Question: With TTACTCAGCAACGTGCTCCTCC as the sequence, how does the sensor-assay potency score (higher = more potent) read?
Answer: 0.514

target: NUDT8; experiment: as above; conditions: shRNA

Question: With ATCTTGGTCAGCCGGGTCGCAC as the sequence, how does the sensor-assay potency score (higher = more potent) read?
Answer: -1.97

Question: Which sensor-assay potency score (higher = more potent) does the source give for TGTGCACCACATCTTGGTCAGC here?
Answer: -0.734

Question: With TACACCAGCAAGCACTGGCACC as the sequence, how does the sensor-assay potency score (higher = more potent) read?
Answer: -1.4

Question: How did the sensor-assay potency score (higher = more potent) turn out when TCAGCCGGGTCGCACTTGCCGC was run?
Answer: -1.59

Question: ACCACATCTTGGTCAGCCGGGT was tested. Which sensor-assay potency score (higher = more potent) did it give?
Answer: -1.55

Question: For TTGTGCCTCCCGGTCAGGCGGC, which sensor-assay potency score (higher = more potent) is on record?
Answer: -1.45

Question: TGGTCAGCCGGGTCGCACTTGC was tested. Which sensor-assay potency score (higher = more potent) did it give?
Answer: -1.47

Question: For TTTGCGGATCATACACAGGCCG, which sensor-assay potency score (higher = more potent) is on record?
Answer: -0.907

Question: How did the sensor-assay potency score (higher = more potent) turn out when TGGGAAACTGACGTCGCCCTTG was run?
Answer: -0.952

Question: For TTGCGGATCATACACAGGCCGC, which sensor-assay potency score (higher = more potent) is on record?
Answer: -1.79

Question: For TTGGTCAGCCGGGTCGCACTTG, which sensor-assay potency score (higher = more potent) is on record?
Answer: -1.16

Question: Which sensor-assay potency score (higher = more potent) does the source give for TACAGCAGCGCCGGCACCCCAC here?
Answer: -1.1

target: NUP188; experiment: as above; conditions: shRNA

Question: Which sensor-assay potency score (higher = more potent) does the source give for TAATGCTGCAGCATCTTTCGAC here?
Answer: -0.404

Question: Which sensor-assay potency score (higher = more potent) does the source give for TACTACATAGTATATCTCCAAG here?
Answer: -1.14

Question: TTTTCTTGTCCAGCTCTCCAAG was tested. Which sensor-assay potency score (higher = more potent) did it give?
Answer: -0.925

Question: For TTACACAGGGTACAAGTCCTTG, which sensor-assay potency score (higher = more potent) is on record?
Answer: -0.672

Question: TACTCTAACAAGGAGGTGCAGC was tested. Which sensor-assay potency score (higher = more potent) did it give?
Answer: -0.568

Question: TAGAACAGCAATGAGGTTGTTT was tested. Which sensor-assay potency score (higher = more potent) did it give?
Answer: 0.0605

Question: Which sensor-assay potency score (higher = more potent) does the source give for TATCGCATGAATCAGCTCCAAG here?
Answer: -1.05

Question: With TATTGATAACTGTCTGTCCTGC as the sequence, how does the sensor-assay potency score (higher = more potent) read?
Answer: -0.496

Question: With TAACTCTCTCTTCCACTGCCGG as the sequence, how does the sensor-assay potency score (higher = more potent) read?
Answer: -0.922

Question: With TTGCTCTTTAAACATCTTGGTT as the sequence, how does the sensor-assay potency score (higher = more potent) read?
Answer: -0.993

Question: For TATTGGTCTGCCTACTACCAAA, which sensor-assay potency score (higher = more potent) is on record?
Answer: -1.79

Question: Which sensor-assay potency score (higher = more potent) does the source give for TAGGTGTCTGTGCTGTGCCGTT here?
Answer: -0.606

target: NUP214; experiment: as above; conditions: shRNA

Question: How did the sensor-assay potency score (higher = more potent) turn out when TTTTGTTGGGATCATCTCCGGG was run?
Answer: -0.302

Question: For TAACTCTTCCAACTCCTTCTGA, which sensor-assay potency score (higher = more potent) is on record?
Answer: -0.0589

Question: TAAAGTTCACAAATATCTCTGG was tested. Which sensor-assay potency score (higher = more potent) did it give?
Answer: 0.255

Question: For TTGACTTTGACAGCAGAGGTTG, which sensor-assay potency score (higher = more potent) is on record?
Answer: -0.446

Question: With TTATCAACTATTTTGTTGGGAT as the sequence, how does the sensor-assay potency score (higher = more potent) read?
Answer: 0.33

Question: For TAGAACATCATTCACATCTTGG, which sensor-assay potency score (higher = more potent) is on record?
Answer: -0.0154

Question: Which sensor-assay potency score (higher = more potent) does the source give for TTTGTTGGGATCATCTCCGGGT here?
Answer: -0.0183

Question: How did the sensor-assay potency score (higher = more potent) turn out when TTTATCAACTATTTTGTTGGGA was run?
Answer: 1.13

Question: Which sensor-assay potency score (higher = more potent) does the source give for TTTGTTGGACACAGCAAGCAGA here?
Answer: -0.715

Question: How did the sensor-assay potency score (higher = more potent) turn out when TAATGATGCTGTCTCTCCGTGC was run?
Answer: -0.651

Question: Which sensor-assay potency score (higher = more potent) does the source give for TAATCTGATCACTTTGTCGAGC here?
Answer: -0.175

Question: For TTTAGTAGGAAAAATCTGCAAG, which sensor-assay potency score (higher = more potent) is on record?
Answer: -0.492

Source: the OligoGym collection
